In the library only some 11% were active in any assay of this set; here they are far more common.
ALDH1A1 inh = qHTS Assay for Inhibitors of Aldehyde Dehydrogenase 1 (ALDH1A1) | Purified ALDH1A1, NADH fluorescence, propionaldehyde substrate | Aldehyde dehydrogenase 1A1 (Homo sapiens), P00352 | Potency, µM (top dose mostly 75.3 µM), for inactives: at the top dose activity, negative = inhibition, hits mostly inhibitors | 7.3% of 220,000 active; active means well fitted inhibition curve with a large enough effect, not every such curve was filed as active; inconclusive means small, poorly fitted or top-dose-only effect, or another doubt; inactive means no such curve, though single readings can be large or run the other way;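 further: potency means the concentration at half of the fitted maximal effect; plate controls were no enzyme wells and a reference inhibitor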
Target sequence (P00352 whole entry, looked up): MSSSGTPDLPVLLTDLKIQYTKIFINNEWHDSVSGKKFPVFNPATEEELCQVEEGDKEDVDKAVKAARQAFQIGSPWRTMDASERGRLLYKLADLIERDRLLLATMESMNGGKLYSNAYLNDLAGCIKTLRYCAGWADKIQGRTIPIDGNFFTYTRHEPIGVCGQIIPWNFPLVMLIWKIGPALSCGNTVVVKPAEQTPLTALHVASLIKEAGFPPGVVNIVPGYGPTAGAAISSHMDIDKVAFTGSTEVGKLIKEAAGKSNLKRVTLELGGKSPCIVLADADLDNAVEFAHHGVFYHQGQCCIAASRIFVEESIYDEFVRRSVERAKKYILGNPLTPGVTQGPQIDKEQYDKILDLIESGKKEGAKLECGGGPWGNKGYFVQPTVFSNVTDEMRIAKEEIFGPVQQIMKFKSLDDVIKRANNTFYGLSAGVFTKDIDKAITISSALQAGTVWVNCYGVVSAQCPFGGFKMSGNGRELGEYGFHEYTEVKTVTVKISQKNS
HPGD inh = qHTS Assay for Inhibitors of HPGD (15-Hydroxyprostaglandin Dehydrogenase). purified HPGD, NADH fluorescence kinetic, PGE2 substrate. Potency, µM, for inactives: at the highest dose activity change, negative = inhibition, usual class: inhibitors. AID 894, 2007. 4.3% of 150,000 active. 15-hydroxyprostaglandin dehydrogenase [NAD(+)] (Homo sapiens), P15428; active means well fitted inhibition curve with a large enough effect, not every such curve was filed as active; inconclusive means small, poorly fitted or top-dose-only effect, or another doubt; inactive means no such curve, though single readings can be large or run the other way; further: potency means the concentration at half of the fitted maximal effect; on the % scale 0 is the no-effect control and ±100 the full control effect
Target sequence (P15428 whole entry, looked up): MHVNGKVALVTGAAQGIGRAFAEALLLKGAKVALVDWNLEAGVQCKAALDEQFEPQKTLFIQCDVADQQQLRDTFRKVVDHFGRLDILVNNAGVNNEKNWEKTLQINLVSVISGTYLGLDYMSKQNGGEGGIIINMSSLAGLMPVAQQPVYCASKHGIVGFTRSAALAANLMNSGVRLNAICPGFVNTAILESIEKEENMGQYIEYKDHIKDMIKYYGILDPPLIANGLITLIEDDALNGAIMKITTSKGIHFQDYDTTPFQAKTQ
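NADH formation kinetics: reaction with 30 uM PGE2 and 1 mM NAD+ (final), 20 nM enzyme, Tris-HCl pH 8 with Tween 20, after 15 min compound preincubation at room temperature. Fluorescence change, last versus first of five reads.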
HTT aggregate = qHTS Multiplex Assay to Identify Dual Action Probes in a Cell Model of Huntington: Aggregate Formation (GFP); 1.1% of 220,000 active; PC12 HttQ103-GFP aggregates, Acumen cytometry, 40 h; AID 1688, 2009; Potency, µM (series often up to 46.1 µM), inactives show at the top dose activity change, negative = inhibition, hits mostly inhibitors; further: potency means the concentration at half of the fitted maximal effect; on the % scale 0 is the no-effect control and ±100 the full control effect; nearly all actives have a fitted effect of over 60% in size
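PC12/HTTQ103-GFP, ecdysone-inducible; teb 100 nM; cpd qHTS titration; GFP aggregates read on laser cytometer, Ex 488/Em 500-530 nm.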
PNC inhibitor = High Content Assay for Compounds that inhibit the Assembly of the Perinucleolar Compartment | PC3M PTB-GFP, PNC prevalence imaging, 16 h; hits give low values | activity change (PNC), negative = inhibition, % at 10 µM | 3.1% of 140,000 active | AID 2417, 2010;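 active means readout at or below -70, meaning at least 70% loss of cells showing the perinucleolar compartment, a nuclear body marking cancer cells; inconclusive means readout between -30 and a set limit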;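 further: plate controls were DMSO wells for no effect and camptothecin positive control wells for full effect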
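Read-out is percentage of cells bearing a perinucleolar compartment, from automated 20x imaging of fixed, Hoechst-stained PC3M PTB-GFP cells. Cells were seeded 4 h, then exposed 16 h to compound (23 nl of library stock) in duplicate plates.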
CBFb-RUNX1 inh = qHTS Assay for Compounds Blocking the Interaction Between CBF-beta and RUNX1 for the Treatment of Acute Myeloid Leukemia; Runt-related transcription factor 1 (Homo sapiens) + Core-binding factor subunit beta …; AlphaScreen CBFb-His/RUNX1-biotin binding, biochemical; Potency, µM (series often up to 59.8 µM), inactives show top-dose activity, negative = inhibition, actives largely listed as inhibitors; 230,000 tested, under 10 active; AID 1477, 2009; further: % of control where 0% means no effect
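CBF-beta (His) and RUNX1 (biotin), 30 nM each; 20 min preassociation; + compound, 15 min; + beads 50 ng each (Ni, streptavidin), 90 min; RT; AlphaScreen read.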
HTT ATP protect = qHTS Multiplex Assay to Identify Dual Action Probes in a Cell Model of Huntington: Cytoprotection (ATP); PC12 HTT-Q103 induced, cytoprotection, ATP luminescence, 40 h; Potency, µM (top dose mostly 56.4 µM), for the others: cytoprotection (ATP increase), usual class: activators; 0.14% of 230,000 active; AID 1471, 2008; further: potency means the concentration at half of the fitted maximal effect; % of control where 0% means no effect; nearly all actives have a fitted effect of over 45% in size
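ATP quantification (ATPlite) reports survival of PC12 cells in which tebufenozide, 100 nM final, switches on Htt exon 1 with 103 glutamines linked to GFP; compounds are titrated.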
An asterisk follows results filed as active; u = inconclusive; x = no result shown; ! = a repeat was not active; [ ] = remark or other dose. Unless noted, the call rests on the fitted dose curve; in most records, active means well fitted curve in the direction sought with a large enough effect; inconclusive means small, poorly fitted or top-dose-only effect, or another doubt; inactive means no such curve, though single readings can be large; an effect the other way counts as inactive or inconclusive.

SMILES | ALDH1A1 inh | HPGD inh | HTT aggregate | PNC inhibitor | CBFb-RUNX1 inh | HTT ATP protect
COc1ccc(S(=O)(=O)CCC(=O)Nc2cc(C)ccc2OC)cc1 | 25.1µM* | x | 16.8% | x | 4.3% | -185.5%
CCCCN=Cc1c(C)[nH]n(-c2ccccc2)c1=S | 28.2µM* | x | 23.2% | x | 5.9% | 14.9%
CC(C)C(c1nnnn1C1CCCCC1)N1CCc2ccccc2C1 (centres undefined) | 25.1µM* | -11.6% | 6.9% | 8.7 | -0.2% | 3.6%[10 µM]
Cc1ccc(C(=O)Nc2ccc(C(=O)N3CCCCC3)cc2)cc1 | u | x | 3.4% | x | 10.5% | -30.3%
CN1CCN(c2ccnc(-c3cccnc3)n2)CC1 | u | x | x | x | x | 4.0%
Cc1ccc(NC(=O)CCNCc2ccco2)cc1S(=O)(=O)N(C)C | 15.8µM* | x | -4.9% | x | -3.7% | 21.0%[10 µM]
CC1CCC2C(=O)N3C(CCC(C)[C@@H]3c3cccc(N4CCOCC4)c3)C(=O)N2C1c1cccc(Br)c1 (some centres undefined) | -2.6%[13.5 µM] | x | x | x | 4.8%[13.1 µM] | -31.8%[10 µM]
O=C1NC(=Nc2ccccc2)S/C1=C/c1cccnc1 | 0.2% | x | -29.9% | x | 10.5% | 17.5%
CC(=O)c1c(NCCc2ccccc2)nc(=S)n(-c2ccccc2)c1C | -6.1% | x | 9.0% | x | -3.5% | -37.5%
Cc1nnc(-c2cnn(-c3ccccc3)c2N)n1Cc1cccc(C(F)(F)F)c1 | u | 12.6µM* | 14.2% | -10.0 | -3.3% | -7.9%
COCC(=O)O[C@]1(CCN(C)CCCc2nc3ccccc3[nH]2)CCc2cc(F)ccc2[C@@H]1C(C)C | -7.3% | -8.7% | 7.94µM*! | x | 11.2% | -99.3%
COc1ccccc1C(=O)NC(CCSC)C(=O)NC1CCCCCC1 (centres undefined) | -8.9% | x | 17.9% | x | -16.2% | -32.7%
CCc1ccc(C(C(=O)NCc2ccc(OC)cc2)N(CCOC)C(=O)Cc2cccs2)cc1 (centres undefined) | 1.26µM* | -6.6% | -17.5% | 6.4 | 3.3% | -20.6%
CCOC(=O)c1nn(-c2ccc(F)cc2)c(-c2ccccc2)c1C(=O)c1ccccc1 | 11.2µM* | -23.0% | -7.5% | 40.6 | 0.0% | 27.3%
CC(=O)c1c(NCc2ccccc2)nc(=O)n(-c2ccccc2)c1C | 14.1µM* | -21.4% | 4.0% | 13.4 | 2.0% | -17.7%
CCOc1cc(C(=O)Nc2ccc3c4c(cccc24)C(=O)N3CC)cc(OCC)c1OCC | u | -12.5% | -2.7% | 18.5 | 2.9% | -9.5%
CN(C)c1ncc2nc(-c3ccc(Cl)cc3)c(=O)n(C[C@H]3CCCO3)c2n1 | u | x | x | x | x | -29.3%
O=C(Nc1nccs1)c1ccc(COc2ccc(Cl)cc2)o1 | -5.5% | -29.3% | -1.3% | -2.0 | -3.1% | -15.5%
CS(=O)(=O)c1ccc(CNC(=O)C2(C(F)(F)F)CC(CCCO)CCCO2)cc1 (centres undefined) | x | x | x | x | 4.1% | x
CCOc1ccc2[nH]c(=O)c(CN(Cc3ccco3)C(=O)c3cccc(F)c3)cc2c1 | u | u | u | 15.4 | -16.1% | -7.6%
Clc1ccccc1Nc1ncnc2c1nnn2Cc1ccccc1 | u | 22.4µM* | -21.8% | u | 10.7% | -2.0%
COc1cccc(Cn2nnc3c(=O)[nH]c(C4CCCN(C(=O)c5ccccc5Cl)C4)nc32)c1 (centres undefined) | 7.94µM* | 14.1µM* | 9.5% | u | 3.3% | -6.4%
COc1ccc(CC(=O)NNC(=S)Nc2ccccc2)cc1Br | u | -24.7% | 18.1% | -0.5 | 3.6% | -47.5%
CCCCC#CC1C=CC(Oc2cc(OC)c(OC)c(OC)c2)C(COC(=O)OCC)O1 (centres undefined) | -3.9%[13.5 µM] | x | x | x | 15.7%[13.1 µM] | -2.4%[10 µM]
Cn1cccc1Cc1nnc(SCC(=O)Nc2ccc3c(c2)OCCO3)n1CCc1ccccc1 | 14.1µM* | -15.8% | 24.6% | u | -6.2% | -18.0%
SMILES | ALDH1A1 inh | HPGD inh | HTT aggregate | PNC inhibitor | CBFb-RUNX1 inh | HTT ATP protect
COc1cc(OC)nc(NC(=O)CS(=O)(=O)c2ccccc2)n1 | -9.2% | -2.8% | 15.0% | -118.9* | -11.8% | -7.9%[0.074 µM]
O=C(/C=C/c1ccc(O)cc1)c1ccc(NC2=C(N3CCCCC3)C(=O)c3ccccc3C2=O)cc1 | 8.91µM* | -15.4% | -29.2% | 17.9 | -15.0% | -59.4%
O=P(O)(O)OP(=O)(O)OP(=O)(O)O | x | x | 25.5% | x | x | -12.3%
COc1ccc(Cl)cc1-c1n[nH]c(=S)n1C1CCCCC1 | 5.1% | 10µM* | 13.1% | 43.6 | -2.9% | -2.8%
COc1cccc(-n2c(CN3CCN(c4cccc(C)c4)C(C)C3)nc3ccc([N+](=O)[O-])cc3c2=O)c1 (centres undefined) | u | -8.4% | -2.2% | u | -29.6% | 22.7%[10 µM]
COc1ccccc1NC(=O)N(Cc1ccco1)Cc1cc2c(C)ccc(C)c2[nH]c1=O | 17.8µM* | -13.3% | -19.8% | 28.3 | -13.7% | 25.6%[10 µM]
O=C(CCC(=O)OCC(=O)c1cccc([N+](=O)[O-])c1)NC1CCCCC1 | x | x | -1.3%[9.22 µM] | x | 6.1% | 30.4%[10 µM]
Cc1cccc(Nc2nnc(SCC(=O)Nc3cccc(S(=O)(=O)N4CCCCC4)c3)s2)c1 | u | 20µM* | 11.8% | 13.3 | -24.7% | -0.1%[10 µM]
O=S(=O)(Nc1ccc(N2CCCCC2)cc1)c1ccc(F)c(F)c1 | -7.2% | -13.1% | 7.1% | 39.5 | -11.7% | 6.2%[10 µM]
CCOC(=O)N1CCN(/[N+]([O-])=N/Oc2ccc([N+](=O)[O-])cc2[N+](=O)[O-])CC1C (centres undefined) | x | x | x | x | -2.4% | x
CCC(=O)c1c[nH]c(C(=O)NCc2cccnc2)c1 | -2.3% | x | -11.9%[9.22 µM] | x | 1.3% | -12.9%
O=c1c(-c2ccc(F)cc2)nc2cnc(N3CCNCC3)nc2n1C1CC1 | u | x | x | x | x | -25.0%
O=C(Nc1ccccn1)c1ccc2c(c1)S(=O)(=O)c1ccccc1C2=O | 15.8µM* | -15.7% | -2.3% | 62.0 | 9.2% | -0.1%[10 µM]
N#Cc1c(-c2ccccc2)nc(SCC(=O)Nc2ccccc2F)[nH]c1=O | u | 15.8µM* | -4.4% | 47.7 | 1.6% | x
Cc1noc(C)c1-c1cncnc1NCc1cccnc1 | 25.1µM* | x | x | x | x | -4.4%
O=C1c2ccccc2C(=O)N1Cc1nn2c(-c3ccc(Cl)cc3)nnc2s1 | 14.1µM* | -8.2% | 4.8% | u | -4.7% | -21.5%[0.074 µM]

Screening results from PubChem.
